Test results published in PubChem BioAssay AID2391 (Southern Research Specialized Biocontainment Screening …, 2010).
In all, about 310,000 compounds went through this assay and about 410 (0.13%) were called active. Another 2% or so got no clear call; they are omitted. No rule for the calls is given here. Not all results are given here. Results with a measured potency or affinity are listed apart.

Test: RSV antiviral activity via CPE protection, HEp-2 cells, primary 10 µM value included (AID 2391)
Details: RSV-induced CPE inhibition, at 10 µM, stronger effect = higher value

CPE inhibition, inactive:
Clc1ccc(OCc2nnc(-c3ccccc3Br)o2)cc1 11.5%
COc1ccc(-c2nc(CN3CCC(C(=O)N4CCc5ccccc54)CC3)c(C)o2)cc1OC 0.12%
COc1ccc(-c2nn(-c3ccccc3)cc2C2CC(c3cccs3)=NN2C(=O)CCCC(=O)O)cc1 (stereo not given) 6.41%
O=C(O)CCC(=O)N1N=C(c2cccs2)CC1c1cn(-c2ccccc2)nc1-c1ccccc1 (stereo not given) 1.96%
CCCCCCSc1cccc(-c2nc3ccc(Cl)cn3c2NCc2ccccc2)c1 -1.21%
O=C(CCSc1nnc2scc(-c3ccccc3)n12)Nc1nc(-c2ccccc2)ns1 9.19%
CCN(c1ccccc1)S(=O)(=O)c1cccc(C(=O)NCC(c2cccs2)N(C)C)c1 (stereo not given) -0.95%
CCOC(=O)C1=C(C)N=c2s/c(=C\c3ccc(OCC(=O)O)cc3)c(=O)n2C1c1ccc(Cl)cc1 (stereo not given) 18.1%
CCOC(=O)C1=C(C)N=c2s/c(=C\c3ccc(OCC(=O)O)c(OC)c3)c(=O)n2C1c1ccc(OC)cc1 (stereo not given) 2.77%
CC1CC(C)CN(S(=O)(=O)c2ccc(C(=O)OCC(=O)NCCN3C(=O)CSC3=O)cc2)C1 (stereo not given) 0.02%
Cc1nnc(SCC(=O)N(C2CCCCC2)C2CCS(=O)(=O)C2)n1N (stereo not given) -1.53%
O=C(CSc1nc2ccccc2o1)N1CCCC1 -0.37%
COC(=O)C1=C(C)N(Cc2ccco2)C(=O)N[C@@H]1c1ccc(Br)cc1 0.6%
COC(=O)C1=C(C)N(Cc2ccco2)C(=O)N[C@@H]1c1cccc(C(F)(F)F)c1 4.06%
CCN1C(=O)N[C@@H](c2cccc(C(F)(F)F)c2)C(C(=O)OC)=C1C -0.08%
COC(=O)C1=C(C)N(CC2CC2)C(=O)N[C@H]1c1ccc(Br)cc1 27%
COC(=O)C1=C(C)N(Cc2ccco2)C(=O)N[C@@H]1c1ccccc1 2.19%
COC(=O)C1=C(C)N(Cc2ccco2)C(=O)N[C@@H]1c1ccco1 0.83%
CCOCCOC(=O)C1=C(C)Nc2ccc(C)cc2S1 2.03%
CN(C(=O)COC(=O)c1cc(S(=O)(=O)N2CCOCC2)ccc1Cl)C1CCS(=O)(=O)C1 (stereo not given) -1.51%
CCn1nnnc1-c1ccc(OC)c(S(=O)(=O)Nc2ccc(C(=O)OC)cc2)c1 1.29%
Cc1ccc(CC(=O)NCC2CCCCC2)cc1 0.51%
Cc1ccsc1CNC1C2CC3CC(C2)CC1C3 (stereo not given) -1.39%
CC(C)c1ccc(/C=C(\NC(=O)c2ccccc2)C(=O)NCCN2CCOCC2)cc1 0.84%
Cc1ccc(C(=O)N/C(=C\c2ccc(Cl)cc2)C(=O)NCCN2CCOCC2)cc1 0.95%
CC(C)c1ccc(/C=C(\NC(=O)c2ccccc2)C(=O)NCCCN2CCOCC2)cc1 0.11%
Cc1ccc(C(=O)N/C(=C\c2ccc(Cl)cc2)C(=O)NCCCN2CCOCC2)cc1 2.02%
N#C/C(=C\c1ccc(OCc2ccc(C(=O)O)cc2)cc1)C(=O)NCc1ccccc1 1.49%
CCOc1ncccc1C(=O)N(C)CC(=O)Nc1ccccc1SC 1.11%
Clc1ccc(Sc2cc(Cl)c(-c3ccccc3)nn2)cc1 4.99%
O=C(C1=COCCO1)N1CCN(S(=O)(=O)c2cccc(F)c2)CC1 1.49%
Cc1cc2c(cc1S(=O)(=O)Nc1cccc(C)c1C)n(C)c(=O)c(=O)n2C -1.46%
CN(C)S(=O)(=O)c1cccc(NC(=O)COC(=O)CCC(=O)c2cccs2)c1 -1.26%
Cc1ccc(S(=O)(=O)NNC(=O)Nc2ccc(C)c(C)c2)c(C)c1 1.56%
COc1cccc(CN2C(=O)C3CCCN3c3ccc(S(=O)(=O)N4CCOCC4)cc32)c1 (stereo not given) 15.8%
COc1ccc(CCNC(=O)c2ccc(-c3ccc([N+](=O)[O-])cc3)o2)cc1OC 3.03%
COc1ccc(CCNC(=O)c2ccc([N+](=O)[O-])cc2)cc1 0.4%
COC(=O)c1ccccc1OC(=O)c1cc2ccccc2oc1=O -0.19%
Nc1nc(SCC(=O)c2ccc(F)cc2)n[nH]1 0.71%
O=C(CNc1cccc(C(F)(F)F)c1)N/N=C/c1ccccc1C(=O)O 1.07%
O=C(CNc1ccccc1)N/N=C/c1cn(-c2ccccc2)nc1-c1ccccc1 6.81%
CCOC(=O)N1CCN(C(=O)COc2ccc3c(c2)C(=O)CC(C)(C)O3)CC1 1.7%
COc1cc(C(C(=O)NC2CCCC2)N(C(=O)c2snc(C(N)=O)c2N)c2ccccc2)cc(OC)c1OC (stereo not given) 1.74%
Cc1ccc(N(C(=O)c2snc(C(N)=O)c2N)C(C(=O)NC2CCCC2)c2ccncc2)cc1 (stereo not given) 0.36%
COc1ccc(C(C(=O)NC2CCCC2)N(C(=O)c2snc(C(N)=O)c2N)C2CCCC2)cc1OC (stereo not given) 3.34%
COc1ccc(C(C(=O)NC2CCCC2)N(C(=O)c2snc(C(N)=O)c2N)c2ccccc2OC)cc1OC (stereo not given) 17.8%
Cc1ccc(C(CCN(Cc2ccccc2)C(=O)c2ccco2)c2ccco2)cc1 (stereo not given) 6.53%
Cc1cccc(CSc2nc3sc(C)c(C)c3c(=O)n2Cc2ccco2)c1 13.2%
COCCn1c(SCC(=O)Nc2ccc(Cl)cn2)nc2ccccc21 -1.02%
Cc1cc(SCC(=O)Nc2ncc(Cl)cc2Cl)nc2ccccc12 5.54%
O=C(CSc1nnc2ccccn12)Nc1ncc(Cl)cc1Cl 4.23%
COc1ccc(-n2c(SC(C)C(=O)Nc3ncc(Cl)cc3Cl)nc3ccccc32)cc1 (stereo not given) 15.9%
COc1ccc(-n2c(SCC(=O)Nc3ncc(Cl)cc3Cl)nc3ccccc32)cc1 18.7%
Cc1ccc(-n2c(SCC(=O)Nc3cccc(S(N)(=O)=O)c3)nc3ccccc32)cc1 1.64%
CC(=O)N[C@@H](Cc1ccc(O)cc1)CN1C(N)=NC[C@@H]1CC(C)C -0.28%
